Here are results for 40 compounds from PubChem BioAssay (NCI).

Structures are written as SMILES. The panel holds about 83,000 compounds, 20% with a hit somewhere; the sample as a whole holds those more often.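 Assay: single dose, 48 h. Readout: percent growth (0 = no net growth; negative = cell death). Active: <10.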 Calls of active or inactive are those of the source.

This assay relates to OVCAR-3 ovarian. As to the kind of experiment: NCI-60 one-dose screen, 48 h (100 = growth as untreated, 0 = no growth, -100 = all killed). Particulars: 10 µM unless noted. The method, then:
Growth inhibition of the OVCAR-3 human tumor cell line is measured as a screen for anti-cancer activity. Cells are grown in 96 well plates and exposed to the test compound for 48 hours. Compounds are tested at a single concentration, which is 10^-5 M for most compounds. The reported endpoint is percent growth (GI% or GIPRCNT), where numbers from 0 - 100% represent growth inhibition, and numbers from -100% - 0 represent cell death. For example, a value of 40 represents 60% growth inhibition. A value of 0 means no net growth occurred over the course of the experiment. A value of -40 indicates 40% of cells at the beginning of the experiment died by the end of the experiment. A value of -100 means all cells are dead at the end of the experiment.
NCI-60 Human Tumor Cell Lines Screen was performed using the standard one-dose NCI protocol, which is described in more detail at https://dtp.cancer.gov/discovery_development/nci-60/default.htm.
Compounds with GIPRCNT values below 10 were considered active. Activity score was based on GIPRCNT using the following formula: […]
Score is 0 for GIPRCNT values of 100 or above, 50 for GIPRCNT values of 0, and 100 for GIPRCNT values of -100.
For `O=C(CC1Sc2ccccc2NC1=O)NNc1cccc(Cl)c1Cl` (stereo not given), the growth is 81.7% (inactive).

Take `CCOC(=O)/C=C1/SC(=Nc2ccc(C#N)cc2)N(Cc2ccco2)C1=O`: the growth was 17.9% (inactive).

As to `COc1ccc(C2=NN(C=O)C(c3cccc(Nc4ccnc5cc(Cl)ccc45)c3)C2)cc1` (stereo not given), the growth is 13.8% (inactive).

As to `CC(=O)N1N=C(c2ccc(Nc3nc(NCCO)nc(NCCO)n3)cc2)CC1c1ccc(Cl)cc1` (stereo not given), the growth was 96.4% (inactive). Regarding `Clc1ccc(C2=NN(c3ccc(Cl)cc3)C(c3cccc(Nc4ccnc5cc(Cl)ccc45)c3)C2)cc1` (stereo not given), the growth was 85.8% (inactive).

For the compound `NC(=O)c1cc(Cl)ccc1NC(=O)c1ccccc1-c1ccccc1`, the growth is -30.7% (active).

Regarding `Cc1ccc(S(=O)(=O)NCCN2c3nc4ccccc4cc3Sc3cc4ccccc4nc32)cc1`, the growth is 83.7% (inactive). Consider `Nc1ccc2c(c1)C(=O)c1cc(Cl)c(Cl)cc1-2`, for which the growth is 110% (inactive). On to `O=CN1N=C(c2ccc(Cl)cc2)CC1c1cccc(Nc2ccnc3cc(Cl)ccc23)c1` (stereo not given), for which the growth was 16.3% (inactive). The result for `O=C(O)CNC(=O)C1(N2C(=O)c3ccccc3C2=O)CCCC1` reads 139% (inactive). In the case of `COc1ccc2c(c1)CC[C@@H]1[C@@H]2CC[C@]2(C)[C@@H](O)C(=O)C[C@@H]12` it was 106% (inactive); in that of `CCCCCCCSc1ncnc2[nH]ncc12`, 79.9% (inactive). The result for `Cn1cc(NC(=O)Nc2cc(C(=O)O)n(C)c2)cc1C(=O)O` reads 102% (inactive); that for `N#Cc1ncc(-c2ccc(C(F)(F)F)cc2)c(NC2CCCCCC2)n1`, 1.17% (active); that for `CC(C)=CCNc1ncnc2c1ncn2C1OC(COP(=O)(O)O)C(O)C1O` (stereo not given), 0.0655% (active). As to `C[N+]1(C)C2CC[C@@H]1CC(OC(=O)C(O)c1ccccc1)C2` (stereo not given in full), the growth was 121% (inactive). Regarding `Oc1ccccc1/C=N/N1CCCCCC1`, the growth is 108% (inactive).

Take `N#Cc1ccc(-c2csc(Nc3ccc4nc5n(c(=O)c4c3)CCC5)n2)cc1`: the growth is 116% (inactive). In the case of `C[C@H]1O[C@@H](O[C@H]2[C@@H](O)C[C@H](O[C@H]3[C@@H](O)C[C@H](O[C@H]4CC[C@]5(C)C6C[C@@H](O)[C@]7(C)[C@@H](C8=CC(=O)OC8)CC[C@]7(O)C6CC[C@@H]5C4)O[C@@H]3C)O[C@@H]2C)C[C@H](O)[C@@H]1O` (stereo not given in full) it was -100% (active); in that of `COc1ccc2c(=O)c(OC)c(-c3cc(OC)c(OC)c(OC)c3)oc2c1`, 98.6% (inactive); in that of `Cc1ncc(C(=O)Nc2ccc(CN3CCN(C)CC3)c(C(F)(F)F)c2)cc1C#Cc1cncc2ncccc12`, 83% (inactive). The result for `COc1ccc(C(=O)COc2ccc(/C=C3\Oc4ccc5ccccc5c4C3=O)cc2)cc1` reads 115% (inactive). In the case of `O=C(Oc1cccc2ccccc12)c1ccccc1C(=O)c1ccccc1` it was 65.6% (inactive); in that of `C(=C1c2ccccc2-c2ccccc21)c1ccccn1`, 53.1% (inactive); in that of `CCOC(=O)c1cc2oc(/C=C/c3cc(=O)c4cc(Cl)ccc4o3)cc2[nH]1`, 72.3% (inactive).

For `CCSc1nc(-c2ccc(F)cc2)c(C#N)c(=O)[nH]1`, the growth is 122% (inactive). The result for `CN(C)c1ccc(-n2nc3ccccc3n2)cc1` reads 93.7% (inactive).

For the compound `CC1(C)CC2(C)CC(=O)C1C(C(=O)O)C2C(=O)O` (stereo not given), the growth is 105% (inactive). As for `O=C(Nc1nc2ccc(OC(F)(F)F)cc2s1)c1ccc(F)cc1`, the growth is -37.8% (active).

Consider `CCOC(=O)c1sc(NC(=O)COc2cccc(/C=C3\CCc4cc(OC)ccc4C3=O)c2)nc1C`, for which the growth was 38.2% (inactive).

For `O=C(Nc1ccccc1OC(=O)c1ccccc1)c1ccccc1`, the growth was 77.7% (inactive). The result for `OCCCc1n(Cc2ccc3ccccc3c2)c2ccccc2[n+]1Cc1ccc2ccccc2c1` reads 0.774% (active); that for `COc1cnc2c(c1)C(=O)c1c-2n(CCCN2CCC(O)CC2)c(=O)c2cc(F)ccc12`, -8.34% (active). Turning to `COC(=O)[C@H](Cc1cn(C)cn1)NC(=O)[C@H](Cc1ccccc1)NC(=O)Nc1cc(C(F)(F)F)cc(C(F)(F)F)c1`, the growth was -99.1% [100 µM] (active).

As to `CN1CCN(c2nc3scc(-c4ccccc4)c3c(=O)[nH]2)CC1`, the growth is 102% (inactive). In the case of `O=C(COc1ccc(/C=C2\Oc3ccc4ccccc4c3C2=O)cc1)c1ccc([N+](=O)[O-])cc1`, the growth is 158% (inactive). As to `O=C(/C=C/c1cccc(Nc2ccnc3cc(Cl)ccc23)c1)c1ccc(Cl)cc1`, the growth is 56.8% (inactive).

On to `C[C@]12CC[C@H](O)CC1=CC[C@@H]1[C@@H]2CC[C@]2(C)C(c3cccnc3)=CC[C@@H]12`, for which the growth was 56.1% (inactive). Take `CCN(CC)c1ccc(/C=C/C(=O)c2cccc(NS(C)(=O)=O)c2)cc1`: the growth was 48.5% (inactive).

Regarding `CCCCN1c2nc3ccccc3cc2Sc2cc3ccccc3nc21`, the growth was 294% (inactive).
